An excerpt weighted towards active compounds, which were near 1.8% of everything screened.
IEC-6 tox = kills IEC-6 intestinal cells in KLF5 counter-screen. IEC-6 cytotoxicity, luminescence viability. inhibition, % at 5 µM. 290,000 tested, 0.78% active; in the data active = inhibition above about 22%;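 also: 0% = plate median of test compound wells and 100% = cytotoxic reference compound wells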
BaF3 tox = parental Ba/F3 viability inhibition as JAK2V617F counter-screen | CellTiter-Glo ATP luminescence | inhibition, % at 5.6 µM | 220,000 tested, 1.1% active;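 active = inhibition above a per-campaign cutoff, the mean inhibition of all tested compounds plus 3 SD, cut at about 27% in these data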;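 also: 0% = DMSO wells and 100% = JAK Inhibitor I control wells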
APP transl inh = APP translation inhibition. SH-SY5Y APP 5'UTR-luciferase reporter, luminescence. inhibition, % at 2 µM. 190,000 tested, 0.82% active. AID 1285;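 active = inhibition above a set limit, derived from the sample mean plus 3 SD, cut at about 45% in these data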
Ba/F3 V617F tox = loss of viability in JAK2V617F-driven Ba/F3 cells; Ba/F3 EpoR-JAK2V617F viability, ATP luminescence; inhibition, % at 5.6 µM; 220,000 tested, 1.1% active;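 active = inhibition above the campaign mean plus 3 SD over all tested compounds, cut at about 24% in these data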;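 also: cytokine-independent growth of Ba/F3 cells driven by EpoR plus mutant JAK2; 0% = DMSO-treated cells and 100% = JAK inhibitor I control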
KLF5 inhibitor = inhibitors of KLF5 expression | inhibition, % at 5 µM | DLD-1 KLF5 promoter-luciferase reporter, luminescence | 290,000 tested, 0.23% active;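 active = inhibition above a per-plate limit of that plate's mean compound inhibition plus 3 SD, cut at about 60% in these data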;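 also: 0% = DMSO wells and 100% = LY294002 at 200 µM; higher means less KLF5 promoter-driven luciferase light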
The depositor's hits bear a star; x = no result given.

SMILES	IEC-6 tox	BaF3 tox	APP transl inh	Ba/F3 V617F tox	KLF5 inhibitor
CCc1nc2sc3c(c2c(=O)o1)CCCC3	0	9	-6	8	11
CS(=O)(=O)CC(=O)Nc1ccc2nc3n(c(=O)c2c1)CCCCC3	3	-4	x	0	-1
O=C(CN1CCOCC1)NNc1c2ccccc2nc2ccccc12	-2	0	x	0	-46
CN1/C(=C\C(=O)C[n+]2ccc3ccccc3c2)C(C)(C)c2ccccc21	2	42*	-20	41*	22
COc1ccc(-n2c(-c3ccc(Br)cc3)c[n+]3c2CCCCC3)cc1	18	64*	0	76*	-30
Cc1ccc(NS(=O)(=O)c2c(C)noc2C)cc1	-3	x	x	x	-8
Cc1c(N2C(=O)c3ccccc3C2(O)c2ccccc2)c(=O)n(-c2ccccc2)n1C (stereo not drawn)	-1	2	x	-2	-15
Cc1cccc(N2CC(O)(c3cccs3)[N+]3=C2CCCC3)c1C (stereo not drawn)	8	36*	-5	24*	-9
C=CCCC(=O)Nc1nc(C)c(-c2csc(Nc3cc(OC)ccc3OC)n2)s1	19	59*	53*	34*	29
Cc1cccc(C)c1NC1=NC2(CCCCC2)N=C(N)N1	-2	76*	1	-5	-17
COCCNC(=O)c1nn2c(C(F)(F)F)cc(-c3ccccc3)nc2c1Cl	-2	x	x	x	-17
CCN(c1ccc(NC(=O)COC(=O)CCc2cc(OC)c(OC)c(OC)c2)cc1)C(C)C	3	80*	14	-1	-19
COC(=O)c1ccc(OC(=O)CCc2cc(OC)c(OC)c(OC)c2)cc1	-4	10	34	4	-19
Cc1nc2ccc([N+](=O)[O-])cc2nc1C	14	2	-4	5	-14
O=C(Nc1ccc(N2CCN(Cc3ccccc3F)CC2)cc1)c1ccccc1[N+](=O)[O-]	-2	5	6	-3	-5
c1ccc(-c2ccc(-c3ccccn3)s2)nc1	13	-2	x	0	-65
COc1ccc(CNC(=O)CSc2nc(-c3ccccc3)cc(-c3cccs3)c2C#N)cc1	5	1	-9	-3	2
O=C(CCc1nnc2ccc(N3CCC4(CC3)OCCO4)nn12)NCc1ccc(F)cc1	-3	x	x	x	-16
CN1/C(=C\C(=O)c2ccco2)C(C)(C)c2ccccc21	9	65*	-8	72*	-6
CC1(C)Cc2c(c(N3CCOCC3)nc3sc(C(=O)Nc4ccccc4)c(N)c23)CO1	-5	x	x	x	-156
Cc1ccc(-c2cc(C(=O)Nc3cc(C)on3)c3ccccc3n2)cc1	8	0	2	-1	-21
Cc1ccc2nc3cc([N+](=O)[O-])cc([N+](=O)[O-])c3cc2c1	-2	7	62*	1	-32
CCCCOc1ccc(C(=O)N2CCNC(=O)C2)cc1	4	x	x	x	1
NS(=O)(=O)c1ccc(CNC(=O)/C=C/c2ccco2)cc1	2	56*	x	93*	0
Cc1ccc(-c2cc3cccc[n+]3cc2-c2ccc(C)cc2)cc1	28*	79*	6	96*	15
SMILES	IEC-6 tox	BaF3 tox	APP transl inh	Ba/F3 V617F tox	KLF5 inhibitor
CCOC(=O)C1(Cc2cccc(Cl)c2)CCCN(C(=O)c2cnn(CC)c2)C1 (stereo not drawn)	1	x	x	x	-9
c1ccc(C[n+]2cccc(-c3ccccc3)c2)cc1	-5	64*	16	65*	-6
C=CCn1cc(/C=N/Nc2nc3ccccc3[nH]2)c2ccccc21	23*	3	-40	1	-31
Cc1ccc(-c2c[n+](CC(=O)c3cccs3)c3n2CCC3)cc1	5	62*	x	33*	1
CCN1C(=O)C(O)(C2COC(C)(C)CC2=O)c2ccccc21 (stereo not drawn)	5	1	-2	1	10
COc1cccc(/C=N/NC(=O)c2cc3c(OC)cccc3[nH]2)c1O	0	1	45*	-3	-10
c1ccc(-c2cc3c(ccc4nonc43)nn2)cc1	7	1	0	-3	20
O=C(NCc1ccc(F)cc1)c1cccnc1C(=O)O	2	x	x	x	-24
CC1CC(C)CN(S(=O)(=O)c2ccc(C(=O)NCCCn3ccnc3)cc2)C1 (stereo not drawn)	4	4	73*	6	6
CCCN(CCC)C(=O)c1ccc2nc(-c3ccc(OC)c(OC)c3)c(-c3ccc(OC)c(OC)c3)nc2c1	5	x	x	x	-16
C/C(N)=C(/C#N)C(=O)CSc1nnc(COc2ccccc2Cl)o1	2	95*	6	0	-20
C[n+]1ccc(/C=C/c2ccc(Br)cc2)cc1	-2	83*	-8	79*	-18

Source: PubChem BioAssay
